Data taken from PubChem BioAssay (NCATS).
Results filed as inconclusive are left out. Where a call stands in place of a potency, no number is given. Activity calls are given as the source filed them. Unless noted, calls come from the whole dose curve; as a rule, active = well fitted inhibition curve with a large enough effect; inconclusive = small, poorly fitted or top-dose-only effect; inactive = flat fitted curve, though single readings scatter.

Assays:
[1] = qHTS drug screen for cell cycle checkpoint inhibitors in PARPi-resistant BRCA-mutant ovarian cancer cell lines. (AID 1963452; calls by dose curve); details: PEO1/OlaR viability, CellTiter-Glo luminescence, 96 h, stronger effect = lower value
Method in brief: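 PEO1, PEO4 and PEO1/OlaR ovarian cancer cells, 600 per well, exposed 96 h at 37C to a dilution series. Viability read by CellTiter-Glo luminescence, normalized to DMSO and empty wells; activity summarized as Z-AUC.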

[2] = qHTS for identification of novel therapeutic agents for treatment of microphthalmiaassociated transcription factor (MiT) renal cell carcinoma (RCC) (AID 1963991); details: CellTiter-Glo, 48 h, stronger effect = lower value
Method in brief: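 Three TFE3-fusion RCC lines (UOK109, UOK124, UOK145), 500 cells/well in complete medium, were treated with MIPE 4.0 compounds for 48 hours at 37 C. Viability was by CellTiter-Glo luminescence, normalized to DMSO (100%) and empty wells (0%); curves fitted over 11 concentrations.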

[3] = qHTS profiling for inhibitors of Plasmodium falciparum proliferation (AID 504749); note: nearly all actives have a fitted effect of over 60% in size; note: potency is the fitted concentration of half-maximal effect; details: P. falciparum in erythrocytes, SYBR Green DNA, 72 h
Method in brief: (§1)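 Three-day growth assay of blood-stage parasites in erythrocytes (0.3% parasitemia, 2.5% hematocrit) at 37 C, 5% CO2, quantified by SYBR Green DNA staining after overnight detergent lysis.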

[4] = test system: 7G8; test: as above; details: P. falciparum in erythrocytes, SYBR Green DNA, 72 h; series mostly up to 28.7 µM
Method in brief: as §1

[5] = test system: AA1029; test: as above; details: P. falciparum in erythrocytes, SYBR Green DNA, 72 h; series mostly up to 28.7 µM
Method in brief: as §1

[6] = test system: AS120; test: as above; details: P. falciparum in erythrocytes, SYBR Green DNA, 72 h; series mostly up to 28.7 µM
Method in brief: as §1

[7] = test system: ATS189; test: as above; details: P. falciparum in erythrocytes, SYBR Green DNA, 72 h; series mostly up to 28.7 µM
Method in brief: as §1

[8] = test system: ATS95; test: as above; details: P. falciparum in erythrocytes, SYBR Green DNA, 72 h; series mostly up to 28.7 µM
Method in brief: as §1

[9] = test system: C2A; test: as above; details: P. falciparum in erythrocytes, SYBR Green DNA, 72 h; series mostly up to 28.7 µM
Method in brief: as §1

[10] = test system: CP185; test: as above; details: P. falciparum in erythrocytes, SYBR Green DNA, 72 h; series mostly up to 28.7 µM
Method in brief: as §1

[11] = test system: CP191; test: as above; details: P. falciparum in erythrocytes, SYBR Green DNA, 72 h; series mostly up to 28.7 µM
Method in brief: as §1

[12] = test system: CP192; test: as above; details: P. falciparum in erythrocytes, SYBR Green DNA, 72 h; series mostly up to 28.7 µM
Method in brief: as §1

[13] = test system: CP194; test: as above; details: P. falciparum in erythrocytes, SYBR Green DNA, 72 h; series mostly up to 28.7 µM
Method in brief: as §1

[14] = test system: CP201; test: as above; details: P. falciparum in erythrocytes, SYBR Green DNA, 72 h; series mostly up to 28.7 µM
Method in brief: as §1

[15] = test system: CP203; test: as above; details: P. falciparum in erythrocytes, SYBR Green DNA, 72 h; series mostly up to 28.7 µM
Method in brief: as §1

[16] = test system: CP211; test: as above; details: P. falciparum in erythrocytes, SYBR Green DNA, 72 h; series mostly up to 28.7 µM
Method in brief: as §1

[17] = test system: CP215; test: as above; details: P. falciparum in erythrocytes, SYBR Green DNA, 72 h; series mostly up to 28.7 µM
Method in brief: as §1

[18] = test system: CP217; test: as above; details: P. falciparum in erythrocytes, SYBR Green DNA, 72 h; series mostly up to 28.7 µM
Method in brief: as §1

[19] = test system: 3D7; test: as above; details: P. falciparum in erythrocytes, SYBR Green DNA, 72 h; series mostly up to 28.7 µM
Method in brief: as §1

[20] = measured here: PEO1 parental Z-AUC
[21] = TFE3-RCC UOK109 viability, measured here: UOK109 Z-AUC
[22] = TFE3-RCC viability, measured here: UOK124 Z-AUC
[23] = TFE3-RCC viability, measured here: UOK145 Z-AUC
[24] = at 28.7 µM (top of the series), parasite line A
[25] = at 28.7 µM (top of the series), parasite line B

C=C(c1ccc(C(=O)O)cc1)c1cc2c(cc1C)C(C)(C)CCC2(C)C
Z-AUC [1]: 1.36 (inactive)
Z-AUC [1, 20]: 0.659
Z-AUC ([1]; measured here: PEO4 Z-AUC): 0.161
z-score [2, 21]: 0.216
z-score [2, 22]: -0.242
z-score [2, 23]: -0.306
activity, negative = inhibition [3, 24]: -4.04% (inactive)
activity, negative = inhibition [3, 25]: 4.75% (inactive)
Potency [4]: 8.91 µM (active)
Potency [5]: inactive
Potency [6]: inactive
Potency [7]: inactive
Potency [8]: inactive
Potency [9]: inactive
Potency [10]: inactive
Potency [11]: inactive
Potency [12]: inactive
Potency [13]: inactive
Potency [14]: inactive
Potency [15]: inactive
Potency [16]: inactive
Potency [17]: inactive
Potency [18]: inactive

CNC[C@H](O)c1ccc(O)c(O)c1
Z-AUC [1]: 0.904 (inactive)
Z-AUC [1, 20]: 1.34
Z-AUC ([1]; measured here: PEO4 Z-AUC): 1.03
activity, negative = inhibition [3, 24]: -8.23% (inactive)
activity, negative = inhibition [3, 25]: 3.15% (inactive)
Potency [4]: inactive
Potency [5]: inactive
Potency [6]: inactive
Potency [7]: inactive
Potency [8]: inactive
Potency [9]: inactive
Potency [10]: inactive
Potency [11]: inactive
Potency [12]: inactive
Potency [13]: inactive
Potency [14]: inactive
Potency [15]: inactive
Potency [16]: inactive
Potency [18]: inactive

CC(S)C(=O)NCC(=O)O (stereo unspecified)
Z-AUC [1]: -0.465 (inactive)
Z-AUC [1, 20]: 0.365
Z-AUC ([1]; measured here: PEO4 Z-AUC): 0.0416
activity, negative = inhibition [3, 24]: 5.37% (inactive)
activity, negative = inhibition [3, 25]: 13.7% (inactive)
Potency [19]: inactive
Potency [5]: inactive
Potency [6]: inactive
Potency [7]: inactive
Potency [8]: inactive
Potency [9]: inactive
Potency [10]: inactive
Potency [11]: inactive
Potency [12]: inactive
Potency [13]: inactive
Potency [14]: inactive
Potency [15]: inactive
Potency [16]: inactive
Potency [17]: inactive
Potency [18]: inactive

O=C(NC(Cc1cc(=O)[nH]c2ccccc12)C(=O)O)c1ccc(Cl)cc1 (stereo unspecified)
activity, negative = inhibition [3, 24]: 1.94% (inactive)
activity, negative = inhibition [3, 25]: -14.9% (inactive)
Potency [19]: inactive
Potency [4]: inactive
Potency [5]: inactive
Potency [6]: inactive
Potency [7]: inactive
Potency [8]: inactive
Potency [9]: inactive
Potency [10]: inactive
Potency [11]: inactive
Potency [12]: inactive
Potency [13]: inactive
Potency [14]: inactive
Potency [16]: inactive
Potency [17]: inactive
Potency [18]: inactive

N=C(N=C(N)N)N1CCOCC1
activity, negative = inhibition ([3]; at 12.8 µM (top of the series), parasite line A): -9.52% (inactive)
activity, negative = inhibition ([3]; at 12.8 µM (top of the series), parasite line B): 11.1% (inactive)
Potency [19]: inactive
Potency [4]: inactive
Potency [5]: inactive
Potency [7]: inactive
Potency [8]: inactive
Potency [9]: inactive
Potency [10]: inactive
Potency [11]: inactive
Potency [12]: inactive
Potency [13]: inactive
Potency [14]: inactive
Potency [15]: inactive
Potency [16]: inactive
Potency [17]: inactive
Potency [18]: inactive

Cn1c(NCCN(CCO)CCCc2ccc([N+](=O)[O-])cc2)cc(=O)n(C)c1=O
activity, negative = inhibition [3, 24]: 6.79% (inactive)
activity, negative = inhibition [3, 25]: 16.9% (inactive)
Potency [19]: inactive
Potency [5]: inactive
Potency [6]: inactive
Potency [7]: inactive
Potency [8]: inactive
Potency [9]: inactive
Potency [10]: inactive
Potency [12]: inactive
Potency [13]: inactive
Potency [14]: inactive
Potency [16]: inactive
Potency [17]: inactive
Potency [18]: inactive

O=C(OC1C[C@H]2CC[C@@H](C1)[N+]21CCCC1)C(O)(c1ccccc1)c1ccccc1 (stereo partly specified)
z-score [2, 21]: 0.286
z-score [2, 22]: 0.765
z-score [2, 23]: 0.653
Potency [4]: 6.31 µM (active)
Potency [5]: 2.51 µM (active)
Potency [9]: 5.01 µM (active)
Potency [10]: 2.82 µM (active)
Potency [12]: 3.79 µM (active)
Potency [16]: 1.9 µM (active)

Cc1nccn1CC1CCc2c(c3ccccc3n2C)C1=O (stereo unspecified)
z-score [2, 21]: 0.748
z-score [2, 22]: 0.745
z-score [2, 23]: 0.411

COc1c(O)cc2c(c1O)[C@@H]1O[C@H](CO)[C@@H](O)[C@H](O)[C@H]1OC2=O
z-score [2, 21]: 0.427
z-score [2, 22]: 0.313
z-score [2, 23]: -0.262
